This note sets out measurements from PubChem BioAssay (EPA / NIEHS).

Where “and” joins values, the source holds several entries; their conditions need not be identical. Equal values may be shown once. Inconclusive results are not listed. A structure can be active in one record and inactive in another. Calls of active or inactive are those of the source. The calls were made as follows, unless noted: active = hit-call score of the fitted dose curve at least 0.9, where 1 is the maximum; inactive = score below 0.9.

Read-out in test [1]: Interleukin-8 (IL8), CXCL8 (gene 3576)
Kind of test: BSK_3C_IL8: BioMAP Diversity Plus: 3C Assay for Interleukin-8 (IL8) Biomarker Activity (AID 2283020). The settings on record: primary human endothelial cells (HUVEC); actives raise or lower the signal. Put shortly:
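Using DMSO-treated wells as the baseline, bidirectional curve fitting was applied to ELISA-measured IL-8 from human umbilical vein endothelial cultures sampled 24 h after compound addition.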

Read-out in test [2]: Monokine induced gamma interferon (MIG), CXCL9 (gene 4283)
Kind of test: BSK_3C_MIG: BioMAP Diversity Plus: 3C Assay for Monokine induced gamma interferon (MIG) Biomarker Activity (AID 2283021). The settings on record: primary human endothelial cells (HUVEC); actives raise or lower the signal. Put shortly:
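ELISA-measured MIG in dosed HUVEC 3C cultures at 24 h, analysed by bidirectional fitting with DMSO defining baseline activity.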

In test [3] the target is human Vitamin D Receptor (VDR), VDR (gene 7421) (UniProt P11473). The test is described as follows: ATG_VDR_TRANS: Attagene TRANS-FACTORIAL HepG2 Assay for human Vitamin D Receptor (VDR) (AID 2283022; active = hit-call score of the fitted dose curve at least 0.9, where 1 is the maximum). The gist of the method:
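RT-PCR/capillary electrophoresis read-out of reporter mRNA induction in transiently transfected HepG2; 24 h dosing; chimeric NR-Gal4 (TRANS format); gain-of-signal fit against DMSO baseline.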

Test [4] in a line: BSK_3C_SRB: Viability Assessment in the BioMAP Diversity Plus: 3C Assay (AID 2283023).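 Also: cells read 24 h after compound dosing; fitted both ways against DMSO so a hit may be signal rise or drop.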 The settings on record: primary human endothelial cells (HUVEC). Put shortly:
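HUVEC, 24 h post-dose; 10% TCA fix, 0.1% SRB stain, A560 nm. Bidirectional curve fit vs DMSO negative control.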

Read-out in test [5]: Matrix Metallopeptidase 1 (MMP1), MMP1 (gene 4312)
The test is described as follows: BSK_BE3C_MMP1: BioMAP Diversity Plus: BE3C Assay for Matrix Metallopeptidase 1 (MMP1) Biomarker Activity (AID 2283024). The settings on record: primary human bronchial epithelial cells; actives raise or lower the signal. The gist of the method:
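In this multiplexed primary-cell system, human bronchial epithelium received chemicals for 24 h before an ELISA for MMP1. Values reflect bidirectional fits normalised to the DMSO baseline.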

A short description of test [6]: BSK_3C_Vis: BioMAP Diversity Plus: 3C Assay for Morphology Visualization (AID 2283025).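 Also: fitted both ways so gain or loss versus DMSO counts.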 As to conditions: primary human endothelial cells (HUVEC). The gist of the method: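 Light-microscopy morphology readout, 24 h exposure, human primary umbilical vein endothelium; analysed relative to DMSO with bidirectional fitting.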
Read-out in test [7]: Pselectin, SELP (gene 6403)
Kind of test: BSK_4H_Pselectin: BioMAP Diversity Plus: 4H Assay for Pselectin Biomarker Activity (AID 2283026). As to conditions: primary human endothelial cells (HUVEC); actives raise or lower the signal. The gist of the method: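 Bidirectional fits against DMSO gave the endpoint. Cells: primary human umbilical vein endothelium, chemical-treated for 24 h before ELISA detection of P-selectin.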

Test [8] can be described thus: BSK_4H_SRB: Viability Assessment in the BioMAP Diversity Plus: 4H Assay (AID 2283027).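 Also: cells exposed to compound for 24 h before staining.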 The settings on record: primary human endothelial cells (HUVEC). Put shortly: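 HUVEC, 24 h post-dose; 10% TCA fix, 0.1% SRB stain, A560 nm. Total protein = overt cytotoxicity, parallel to biomarker read. Bidirectional fit vs DMSO baseline.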
Test [9] is described as follows: BSK_BE3C_SRB: Viability Assessment in the BioMAP Diversity Plus: BE3C Assay (AID 2283028).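 As to AC50: fitted both ways so AC50 may mark signal gain or loss versus DMSO.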 The settings on record: primary human bronchial epithelial cells. The gist of the method: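 Primary human bronchial epithelium; chemical dosing, 24 h; 10% TCA fix, 0.1% SRB stain, A560; bidirectional fit vs DMSO baseline.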
Read-out in test [10]: Thrombomodulin, THBD (gene 7056)
The test is described as follows: BSK_3C_Thrombomodulin: BioMAP Diversity Plus: 3C Assay for Thrombomodulin Biomarker Activity (AID 2283029). The settings on record: primary human endothelial cells (HUVEC); actives raise or lower the signal. Put shortly: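 In a multiplexed primary-cell system, human umbilical vein endothelium received chemical and was assayed 24 h later for thrombomodulin by ELISA. Parallel cultures were SRB-stained (0.1% SRB after 10% TCA fixation, read at 560 nm) to flag cytotoxicity.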

Read-out in test [11]: Urokinase-type plasminogen activator receptor (uPAR), PLAUR (gene 5329)
The test is described as follows: BSK_4H_uPAR: BioMAP Diversity Plus: 4H Assay for Urokinase-type plasminogen activator receptor (uPAR) Biomarker Activity (AID 2283030). As to conditions: primary human endothelial cells (HUVEC); actives raise or lower the signal. Put shortly:
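HUVEC, 24 h post-dose; uPAR by ELISA; bidirectional fit vs DMSO baseline.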

Read-out in test [12]: Vascular endothelial growth factor receptor 2 (Homo sapiens) (UniProt P35968)
Kind of test: BSK_4H_VEGFRII: BioMAP Diversity Plus: 4H Assay for Vascular endothelial growth factor receptor 2 (VEGFR2) Biomarker Activity (AID 2283031). The settings on record: primary human endothelial cells (HUVEC); actives raise or lower the signal. Put shortly: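 HUVEC (human primary), 4H system; 24 h post-dose; VEGFRII by ELISA; bidirectional curve fit vs DMSO baseline; gain or loss of signal scored.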

Read-out in test [13]: Human Leukocyte Antigen - DR isotype (HLADR), HLA-DRA (gene 3122)
The test is described as follows: BSK_BE3C_HLADR: BioMAP Diversity Plus: BE3C Assay for Human Leukocyte Antigen - DR isotype (HLADR) Biomarker Activity (AID 2283032). The settings on record: primary human bronchial epithelial cells; actives raise or lower the signal. The gist of the method:
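BioMAP BE3C format: human bronchial epithelium, 24 h compound treatment, ELISA detection of HLA-DR, with bidirectional analysis relative to DMSO.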

Read-out in test [14]: Vascular cell adhesion molecule 1 (VCAM1), VCAM1 (gene 7412)
The test is described as follows: BSK_4H_VCAM1: BioMAP Diversity Plus: 4H Assay for Vascular cell adhesion molecule 1 (VCAM1) Biomarker Activity (AID 2283033).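 Also: cell-surface VCAM-1 protein measured by ELISA.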 The settings on record: primary human endothelial cells (HUVEC); actives raise or lower the signal. Put shortly:
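In this human endothelial (HUVEC) system, biomarker ELISA was run 24 h after compound addition, and total protein in parallel wells was assessed by SRB at 560 nm; DMSO served as negative control.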

Read-out in test [15]: Interferon-gamma inducible Protein 10 (IP10), CXCL10 (gene 3627)
Kind of test: BSK_BE3C_IP10: BioMAP Diversity Plus: BE3C Assay for Interferon-gamma inducible Protein 10 (IP10) Biomarker Activity (AID 2283034). The settings on record: primary human bronchial epithelial cells; actives raise or lower the signal. Put shortly: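 BE3C cells (human bronchial epithelial, primary); 24 h exposure; ELISA for IP-10; DMSO-referenced bidirectional fit.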

Read-out in test [16]: Monokine induced gamma interferon (MIG), CXCL9 (gene 4283)
Kind of test: BSK_BE3C_MIG: BioMAP Diversity Plus: BE3C Assay for Monokine induced gamma interferon (MIG) Biomarker Activity (AID 2283035).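 Also: MIG protein measured by ELISA in BE3C cultures after 24 h of dosing.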 As to conditions: primary human bronchial epithelial cells; actives raise or lower the signal. The gist of the method: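 Dose cells (human primary bronchial epithelial), incubate 24 h, quantify MIG by ELISA, then fit concentration–response in both directions relative to DMSO control.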

Read-out in test [17]: Transforming growth factor beta 1 (TGFb1), TGFB1 (gene 7040)
Kind of test: BSK_BE3C_TGFb1: BioMAP Diversity Plus: BE3C Assay for Transforming growth factor beta 1 (TGFb1) Biomarker Activity (AID 2283036;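 also: TGF-b1 protein level measured by ELISA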). As to conditions: primary human bronchial epithelial cells; actives raise or lower the signal. The gist of the method:
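TGF-b1 measured via ELISA, 24 h after chemical dosing of human bronchial epithelial cells (BE3C). Overt cytotoxicity assessed in parallel by SRB (0.1%, TCA-fixed, 560 nm); analysis bidirectional relative to DMSO.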

Read-out in test [18]: Plasminogen activator inhibitor-1 (PAI1), SERPINE1 (gene 5054)
The test is described as follows: BSK_BE3C_PAI1: BioMAP Diversity Plus: BE3C Assay for Plasminogen activator inhibitor-1 (PAI1) Biomarker Activity (AID 2283037). As to conditions: primary human bronchial epithelial cells; actives raise or lower the signal. The gist of the method: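 In this multiplexed primary-cell system, bronchial epithelial cells receive test chemical and are sampled at 24 h. PAI-1 is read by ELISA, with DMSO serving as negative control for bidirectional fitting.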

Read-out in test [19]: urokinase plasminogen activator (uPA), PLAU (gene 5328)
Kind of test: BSK_BE3C_uPA: BioMAP Diversity Plus: BE3C Assay for urokinase plasminogen activator (uPA) Biomarker Activity (AID 2283038).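 Also: uPA protein level quantified by ELISA in cell cultures; uPA read one day after compound addition.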 As to conditions: primary human bronchial epithelial cells; actives raise or lower the signal. The gist of the method:
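ELISA read-out of uPA in human lung primary bronchial epithelial cultures, 24 h post-dosing. Gain or loss of signal fitted bidirectionally relative to DMSO baseline; cytotoxicity checked in parallel cultures via SRB total protein stain.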

Read-out in test [20]: Urokinase-type plasminogen activator receptor (uPAR), PLAUR (gene 5329)
The test is described as follows: BSK_BE3C_uPAR: BioMAP Diversity Plus: BE3C Assay for Urokinase-type plasminogen activator receptor (uPAR) Biomarker Activity (AID 2283039).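 As to outcome: uPAR protein level measured by ELISA on the cells; cells exposed to compound for one day before measurement.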 As to conditions: primary human bronchial epithelial cells; actives raise or lower the signal. The gist of the method:
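Chemically treated human bronchial epithelial cells (lung primary) are assayed for uPAR by ELISA after 24 h, with data fitted in both directions using DMSO as negative control.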

Sequence of human Vitamin D Receptor (VDR), VDR (gene 7421) (P11473 whole entry, looked up, the tested form may be a part): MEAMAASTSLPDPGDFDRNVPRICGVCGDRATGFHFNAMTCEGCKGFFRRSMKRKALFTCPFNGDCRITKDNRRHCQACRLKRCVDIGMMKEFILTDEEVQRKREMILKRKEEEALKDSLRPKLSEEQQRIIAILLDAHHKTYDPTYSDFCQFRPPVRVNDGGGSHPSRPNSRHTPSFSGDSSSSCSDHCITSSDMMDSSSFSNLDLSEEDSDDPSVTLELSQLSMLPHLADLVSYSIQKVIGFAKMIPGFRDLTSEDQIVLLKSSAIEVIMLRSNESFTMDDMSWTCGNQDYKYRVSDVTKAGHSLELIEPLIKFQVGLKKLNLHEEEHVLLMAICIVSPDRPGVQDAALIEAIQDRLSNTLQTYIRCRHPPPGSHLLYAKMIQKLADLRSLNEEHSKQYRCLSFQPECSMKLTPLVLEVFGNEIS

As to `CCCCC(CC)C(=O)OCCOCCOCCOCCOC(=O)C(CC)CCCC` (stereo not drawn), the outcome in [1], in [2], in test [3], in test [4], in test [5] and in test [6] was inactive. Further, the result in test [7], in [8], in test [9], in test [10], in [11] and in test [12] was inactive. The result in [13], in test [14], in [15], in test [16], in [17] and in test [18] was inactive. The result in test [19] and in test [20] was inactive.
What is called AC50 is the midpoint of the concentration-response curve, whichever way the signal moves. On to `O=S(=O)(O)C(F)(F)C(F)(F)C(F)(F)C(F)(F)C(F)(F)C(F)(F)C(F)(F)C(F)(F)C(F)(F)C(F)(F)F`, for which the result in test [1], in [2], in test [3], in test [5], in test [7] and in test [8] was inactive. Further, the result in [10], in test [11], in test [12], in test [14], in test [16] and in test [19] was inactive. Also, the outcome in test [20] was inactive. Besides, the AC50 was 18.5 µM (active) and 14.5 µM (active) in [4]; 3.54 µM (active) in test [5]; 12.9 µM (active) and 10.8 µM (active) in [9]; 18.2 µM (active) and 15.8 µM (active) in test [13]; 13.3 µM (active) and 12 µM (active) in test [15]; 7.29 µM (active) and 5.4 µM (active) in test [18]. Moreover, the concentration at half-maximal activity (AC50) in test [20] was 21.5 µM (active).
For the molecule `COc1cc(OC)nc(NC(=O)NS(=O)(=O)Nc2ccccc2C(=O)N(C)C)n1`, the result in test [1], in test [2], in test [4], in test [5], in test [6] and in test [7] was inactive. Further, the outcome in test [8], in test [9], in [10], in test [11], in test [12] and in test [13] was inactive. In addition, the result in [14], in test [15], in [16], in test [17], in test [18] and in [19] was inactive. Also, the result in test [20] was inactive.
Take `O=C(NCc1ncc(C(F)(F)F)cc1Cl)c1c(Cl)cccc1Cl`: the result in test [1], in test [2], in test [3], in test [4], in test [5] and in [6] was inactive. In addition, the result in test [7], in test [8], in [9], in test [10], in test [11] and in test [12] was inactive. The result in test [13], in test [14], in test [15], in test [16], in test [17] and in test [18] was inactive. Besides, the outcome in test [19] and in [20] was inactive.
With `COc1cccc(O)c1`, the result in test [1], in [2], in [4], in test [6], in test [7] and in [8] was inactive. Moreover, the result in test [9], in [10], in test [11], in [12], in test [13] and in [14] was inactive. The outcome in [15], in test [16], in test [17], in [18], in test [19] and in test [20] was inactive. The AC50 in test [5] was 0.193 µM (active).
